Screen size: about 1,500 compounds; about 460 (31%) were called active. Inconclusive results (about 1%) are left out.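 The calls were made as follows: active = curve reaches 40% activation over neutral controls at an AC40 no higher than the top valid tested concentration; inconclusive = no clear call, values can overlap the other calls; inactive = signal moving opposite to the expected increase, and the rest.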 A selection follows. Entries with a potency or affinity are not part of this list.
test: activators of glucose-dependent insulin secretion, dose response, cell-based, INS-1E, Gaussia luciferase, luminescence, cherry-pick, set 2 (AID 977607); details: INS-1E GLuc insulin secretion reporter, 2-3 h, active compounds read high; at 35 µM, 100% = signal doubled over neutral wells unless noted;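 also: 0% = median of the plate neutral control wells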

Max activation, inactive:
CC(C)Cc1nc2oc3c(NCc4cccnc4)ncnc3c2c2c1CCC2 30.3% [at 0.42 µM, 100% = signal doubled over neutral wells]
CCc1ccc2c(c1)cc(CN(Cc1ccco1)C(C)=O)c1nnnn12 -18.4% [at 0.005 µM, 100% = signal doubled over neutral wells]
O=C(Nc1nccs1)c1cc(N2CCOCC2)nc2ccccc12 -23.7%
COc1ccc(-c2nc(N3CCC(C)CC3)[nH]c(=O)c2C#N)cc1 28.1% [at 11 µM, 100% = signal doubled over neutral wells]
COc1cccc(-n2c(=O)n(Cc3ccccc3)c(=O)c3[nH]cnc32)c1C 14.5%
COc1ccc(C)c(-n2c(=O)n(Cc3ccccc3)c(=O)c3[nH]cnc32)c1 38.9% [at 0.42 µM, 100% = signal doubled over neutral wells]
CCc1nc2c(OCc3ccccc3C)cccn2c1N(C)C(=O)c1ccco1 -25.5%
C=CCNC(=S)Nc1ccc2cn[nH]c2c1 -18.8% [at 0.0016 µM, 100% = signal doubled over neutral wells]
O=C(Nc1ccnn1C1CCN(C2CCC2)CC1)c1ccccc1Cl -5.42%
COc1ccc(N2C(=O)CC(Sc3nc(C)cc(C)c3C#N)C2=O)cc1 (stereo unspecified) -11.1% [at 11 µM, 100% = signal doubled over neutral wells]
CCNc1nc(NCC)nc(Nn2cnnc2)n1 -14.4% [at 0.42 µM, 100% = signal doubled over neutral wells]
CC(C)Cn1nc(-c2ccccc2)c2ccccc2c1=O -16.6% [at 0.0016 µM, 100% = signal doubled over neutral wells]
Cc1ccc(-c2[nH]nc3c2C(c2cccnc2)C(C#N)=C(N)O3)cc1 (stereo unspecified) 36.3% [at 0.0016 µM, 100% = signal doubled over neutral wells]
COCCNc1nc(NCCCN(C)C)c2sccc2n1 -23.1%
COCCNc1nc(Oc2ccc(C(N)=O)cc2)c2sccc2n1 -20.7% [at 0.0016 µM, 100% = signal doubled over neutral wells]
CCCN1Cc2cccc(C(=O)NCc3ccccc3)c2C1=O -24.8% [at 0.046 µM, 100% = signal doubled over neutral wells]
Cc1ccc2c(c1)CCCN2C(=O)c1ccc2c(c1)OCO2 -14.4% [at 0.0016 µM, 100% = signal doubled over neutral wells]
CCOc1ccc(CCNC(=O)COc2cccc(-n3cnnn3)c2)cc1OCC -22.6% [at 0.005 µM, 100% = signal doubled over neutral wells]
CCOc1ccc(CCNC(=O)COC(=O)c2cccnc2SC)cc1OCC -22.4% [at 0.0016 µM, 100% = signal doubled over neutral wells]
COc1ccccc1Nc1c2c(nc3ccc(N)cc13)CCCC2 -15.8% [at 0.135 µM, 100% = signal doubled over neutral wells]
CCc1nc2n[nH]c(N)c2c2c1CCCC2 65.3%
CCc1cc(=O)oc2c(CNCc3ccc(OC)cc3OC)c(O)c(Cl)cc12 20.4%
COCCNC(=O)c1cc2c(c(-c3cccc(C#Cc4ccc(OC)c(OC)c4)c3)n1)[C@H](CCO)N(S(=O)C(C)(C)C)C2 (stereo partly specified) 8.82% [at 11 µM, 100% = signal doubled over neutral wells]
CC(C)(C)c1ccc(S(=O)(=O)N2CC(C(=O)O)Oc3ccc(Cl)cc32)cc1 (stereo unspecified) -11.3% [at 0.015 µM, 100% = signal doubled over neutral wells]
COc1ccc(C(=O)Nc2nnc(-c3cccs3)s2)cc1 -13.2% [at 0.135 µM, 100% = signal doubled over neutral wells]
Cc1ccccc1C(=O)NC1CCSC1=O (stereo unspecified) -21.5% [at 0.005 µM, 100% = signal doubled over neutral wells]
CN(C)CCCN(C(=O)CCOc1ccccc1)c1nc2c(F)cccc2s1 -32.2% [at 11 µM, 100% = signal doubled over neutral wells]
OC1(C#Cc2c(-c3ccsc3)sc3ccccc23)CCCCC1 50.8%
Cc1cc(-c2ccccc2)n2nc(N)nc2n1 -24.8% [at 0.046 µM, 100% = signal doubled over neutral wells]
O=c1c2ccccc2nnn1Cc1ccccc1 -23.5% [at 0.42 µM, 100% = signal doubled over neutral wells]
Cc1ccc2nc(N3CCN(C(=O)CCCC(=O)O)CC3)nc(-c3ccccc3)c2c1 12.5% [at 11 µM, 100% = signal doubled over neutral wells]
COC(C)(C)c1cc(C(C)(C)C)nc(N)n1 -18.4% [at 0.005 µM, 100% = signal doubled over neutral wells]
COc1cccc(-n2c(=O)c3ccccc3n(CC(=O)NCC3CCCO3)c2=O)c1 (stereo unspecified) -15.9% [at 0.015 µM, 100% = signal doubled over neutral wells]
O=C(COc1ccccc1)N(Cc1cccc(F)c1)C1CCS(=O)(=O)C1 (stereo unspecified) -16.7% [at 3.8 µM, 100% = signal doubled over neutral wells]
CC(Oc1ccc2c3c(c(=O)oc2c1)CCCC3)C(=O)NCc1cccnc1 (stereo unspecified) 27.7% [at 0.42 µM, 100% = signal doubled over neutral wells]
O=C(COC(=O)c1cccnc1Cl)Nc1cc(S(=O)(=O)N2CCCCCC2)ccc1Cl -32.2%

Reference: PubChem BioAssay AID977607 (Broad Institute, 2014)
